In all, about 52,000 compounds went through this assay and about 1,700 (3.3%) were called active. This is one part of a sample in which actives are shown more often than they occur. No stated cut-off is given here; in the data, active means survival mostly below about 52% (no sharp cut-off); inactive means mostly above about 56%.

The assay has as its system Wild type. The experiment in a line: growth inhibition of S. aureus wild type versus tarO mutant, primary screen, teichoic acid synthesis inhibitors, RN4220, OD600 (AID 463173). As to conditions: S. aureus RN4220 wild type/DeltatarO growth, OD600, 18 h, hits give low values, screened at 18.75 µg/mL (by protocol).
In the case of `CCOc1ccc(CNC(=O)c2ccc3c(c2)nc2n3CCOC2)cc1`, the survival is 57% (inactive). For `COc1ccc(CCNC(=O)CCc2c(C)nc3c(-c4ccc(F)cc4)c(C)nn3c2C)cc1OC` the value was 137% (inactive). In the case of `COc1ccc(S(=O)(=O)n2nc(C)c(S(=O)(=O)N3CCC(C)CC3)c2C)cc1OC` it was 81% (inactive); in that of `Clc1ccccc1Nc1ncnc2c1nc1n2CCCCC1`, 0% (active); in that of `COc1ccc(Nc2nc(N)nc(CSc3nc4ccccc4s3)n2)cc1`, 35% (inactive). `CN(C(=O)CSc1cn(CC(=O)N2CCCC2)c2ccccc12)c1ccccc1`: the survival is 83% (inactive). In the case of `O=C(COCc1cc(-c2ccc(F)cc2)on1)Nc1cccc(C(F)(F)F)c1` it was 77% (inactive); in that of `CCc1ccc(-n2nnc(-c3nsc(NC(=O)c4ccccc4Cl)n3)c2C)cc1`, 12% (active). In the case of `Cc1cccc(N(C)S(=O)(=O)c2cc3c(cc2Cl)NC(=O)CO3)c1` it was 75% (inactive); in that of `CN(Cc1ccccc1)S(=O)(=O)c1ccc(F)c(C(=O)Nc2ccccc2C(F)(F)F)c1`, -6% (active); in that of `O=C(Cn1cc(SCc2ccccc2)c2ccccc21)N1CCCCCC1`, 83% (inactive).

Regarding `COc1ccc(CNc2nc(-c3ccco3)nn2C(=O)c2ccccc2Cl)cc1`, the survival is 95% (inactive). For `CSc1cccc(NS(=O)(=O)c2cn(C)c(C)n2)c1` the value was 59% (inactive). For `CCS(=O)(=O)c1ncc(Cl)c(C(=O)Nc2ccc(S(=O)(=O)N(C)c3ccccc3)cc2)n1` the value was 8% (active); for `Cn1c(=O)c(=O)n(C)c2cc(N3CCOCC3)c(NS(=O)(=O)c3ccc(F)c(Cl)c3)cc21`, 63% (inactive). For the molecule `CC(C)c1ccc(NC(=O)C2CCCN(S(=O)(=O)c3cccc4nsnc34)C2)cc1` (stereo unspecified), the survival is 70% (inactive). In the case of `Cc1cccc(-c2nnc(SCC(=O)N3CCCc4ccccc43)o2)c1` it was 5% (active); in that of `CNC(=O)C1CCN(S(=O)(=O)c2ccccc2)CC1`, 109% (inactive); in that of `CCN(CC)c1ccc(NC(=O)CCc2nc3cccnc3n2Cc2cccs2)c(C)c1`, 73% (inactive). For `O=C(c1noc2c1CCCCC2)N1CCN(c2cccc(C(F)(F)F)c2)CC1` the value was -3% (active); for `COc1ccc(-c2nnc(SCC(=O)Nc3cccc(C(F)(F)F)c3)s2)cc1`, 99% (inactive). For `COc1cc(C2c3c(-c4cc(C)ccc4O)n[nH]c3C(=O)N2Cc2ccco2)cc(OC)c1OC` (stereo unspecified) the value was 73% (inactive).

Regarding `Cc1cc(C)cc(Nc2nnc(-n3nc(C)cc3C)c3ccccc23)c1`, the survival is 86% (inactive).

`CSc1nc(Nc2ccc(F)cc2)cc(-c2ccccc2)n1`: the survival was -2% (active). For `CCOc1ccc(S(=O)(=O)NCC(c2ccc(N(C)C)cc2)N2CCc3ccccc32)cc1` (stereo unspecified) the value was 22% (inactive); for `O=C(NCc1nc2ccccc2n1Cc1ccccc1Cl)c1ccccc1`, 90% (inactive); for `COc1ccc(Br)cc1CNC(=O)c1nn(-c2ccc(C)cc2)c(=O)c2c1c1ccccc1n2C`, 126% (inactive). For `CC(=O)Nc1ccc(NC(=O)C(Cc2ccccc2)N2Cc3ccccc3C2=O)cc1` (stereo unspecified) the value was 72% (inactive); for `CCC(C)S(=O)(=O)c1oc(-c2ccc(F)cc2)nc1S(=O)(=O)c1ccc(F)cc1` (stereo unspecified), 49% (inactive). In the case of `Cc1ccc(-c2noc(CNC(=O)c3ccc(C(C)(C)C)cc3)n2)cc1`, the survival was 89% (inactive). For `Fc1cc(Br)ccc1Nc1c2c(nc3nc(-c4cccs4)nn13)CCCC2` the value was 0% (active). For `CCC(C(=O)Nc1cc(C)ccc1OC)n1nnc(C(=O)OC)c1C(=O)OC` (stereo unspecified) the value was 89% (inactive); for `O=C(CSc1nc2ccsc2c(=O)n1Cc1ccc(F)cc1)NCc1ccc(Cl)cc1`, 81% (inactive). In the case of `CC(NC(=O)c1ccc(CSc2nc3ccncc3n2Cc2ccc(F)cc2)cc1)c1ccccc1` (stereo unspecified) it was 92% (inactive); in that of `Clc1cccc(N2CCN(c3ncnc4c3nc3n4CCCC3)CC2)c1`, 117% (inactive).

On to `CCc1ccc(Sc2cc(C(=O)NCCCN3CCCC(C)C3)c3ccccc3n2)cc1` (stereo unspecified), for which the survival is 71% (inactive). As for `CCCCNC(=O)c1cnc2c(-c3ccc(OCC)c(OCC)c3)c(C)nn2c1-c1ccccc1`, the survival is 80% (inactive). In the case of `CCC(C)Sc1oc(-c2ccco2)nc1S(=O)(=O)c1ccc(C)cc1` (stereo unspecified) it was -12% (active); in that of `Cc1ccc(S(=O)(=O)c2nc(-c3cccc(C)c3)oc2N2CCN(c3ccccc3)CC2)cc1`, 117% (inactive). For the molecule `CCCCN(C)CCCNC(=O)c1cc(-c2cccnc2)nc2ccccc12`, the survival was 77% (inactive). For `C=CCn1cc(F)c(=O)n(CC=C)c1=O` the value was 109% (inactive). In the case of `CCCCNc1nc2c(c(=O)n(Cc3ccc(Cl)cc3)c(=O)n2C)n1C` it was 70% (inactive); in that of `Cc1cccc(Cn2c(=O)n3nc(-c4ccccc4)nc3c3ccccc32)c1`, -24% (active); in that of `O=C(NCC(c1cccnc1)N1CCc2ccccc2C1)C(=O)Nc1cccc(Cl)c1` (stereo unspecified), 47% (inactive). In the case of `COc1ccc(-c2noc(CN(C(=O)Cc3ccc(C)cc3)C(C)C)n2)cc1` it was 5% (active). Regarding `COc1ccc(Cl)cc1NC(=O)Cn1c(=O)n(Cc2ccco2)c(=O)c2ccc(C(=O)NC3CCCC3)cc21`, the survival is 87% (inactive). In the case of `CCOc1ccc(CCNC(=O)c2cc3cc4ccc(OC)cc4nc3s2)cc1OCC` it was 101% (inactive); in that of `CCCCNC(=O)C1CCN(S(=O)(=O)c2ccc3c(ccn3CC)c2)CC1`, 124% (inactive). For `NC(=O)CSc1nc2ccc(NC(=O)COc3ccccc3)cc2s1` the value was 86% (inactive). For `CCC1CCCCN1C(=O)CSc1nc(-c2ccc(OC)c(OC)c2)cc(C(F)(F)F)n1` (stereo unspecified) the value was -15% (active); for `O=C(CCS(=O)(=O)c1cc2c(cc1Cl)NC(=O)CO2)NCc1ccccc1Cl`, 88% (inactive). For the molecule `Cc1cccc(C)c1NC(=O)c1ccc2c(c1)nnn2C1CCCC1`, the survival is -6% (active). In the case of `Cc1ccnc(NC(=O)c2c(C)oc3ncn(CC(C)C)c(=O)c23)c1` it was 69% (inactive); in that of `Cn1c(=O)c2c(nc3n(-c4ccc(O)cc4)c(-c4ccc(Br)cc4)cn23)n(C)c1=O`, 142% (inactive); in that of `Cc1ccc(Cl)cc1NC(=O)COCc1cc(-c2ccco2)on1`, 77% (inactive). In the case of `CC(C)N(C(=O)Cn1cc(S(=O)(=O)Cc2ccc(Br)cc2)c2ccccc21)C(C)C` it was 80% (inactive); in that of `CCOCCc1nn2c(=O)cc(COC(=O)c3ccco3)nc2s1`, 85% (inactive). For `Cc1ccc(S(=O)(=O)NCC(c2ccco2)N2CCOCC2)cc1` (stereo unspecified) the value was 78% (inactive). `Cc1cccc(C)c1OCCCn1c(CCNC(=O)C2CCCCC2)nc2ccccc21`: the survival is 28% (active). As to `C1CN(C(N2CCOCC2)N2CCOCC2)CCO1`, the survival was 104% (inactive). In the case of `COc1cc(Cl)c(C)cc1NC(=O)c1cnn(-c2ccc(C)cc2)c1-n1cccc1` it was 65% (inactive).

The record behind these values is PubChem BioAssay AID463173 (ICCB-Longwood Screening Facility, Harvard Medical School, 2010).
